Hits are enriched below; roughly 4.1% of the tested compounds scored in any of these assays.
Bfl-1 A1 inh: inhibitors of the anti-apoptotic protein A1, read as caspase activation; MEF A1-2A-BIM cells, Caspase-Glo 3/7 luminescence, 3 h; percent of clofoctol response, vehicle zero; caspase activation, % (no concentration beside the values); 0.066% of 330,000 active; AID 2462;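 active = over half of replicate activation scores above 10%, or exactly half above 10 with the replicate mean above 10; inconclusive = replicate mean below 10 yet half the replicates above 10; inactive = over half of replicates below 10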
CSC inhib: cancer stem cell inhibition; cancer stem cell-like cells viability, luminescence; inhibition, % at 7.5 µM; 1.1% of 300,000 active; in the data active = inhibition above about 75%; inconclusive = no clear call, values can overlap the other calls; tested in HMLE shEcad cells
aSyn UTR inh: 5' untranslated region of α-synuclein, MLPCN primary screen | alpha-synuclein 5'UTR reporter, inhibitor activity | inhibition, % (tested at 7.5 µM) | 0.82% of 300,000 active | AID 1813; in the data active = inhibition above about 60%; inconclusive = no clear call, values can overlap the other calls;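 note: H4 neuroglioblastoma cells stably carrying SNCA 5'UTR luciferase fusion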
Beta apoptosis: beta cell apoptosis inhibition | INS-1E cytokine-induced death, ATP luminescence, 48 h; percent of positive-control rescue, neutral wells zero | protection from apoptosis, % (no concentration beside the values) | 0.8% of 300,000 active;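 active = Every replicate reaches about 75%, or at least half do and their mean reaches it too, limit read from the data; inconclusive = At least half of replicates reach the limit but their mean does not; inactive = Under half of replicates reach the limit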;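 note: higher means more ATP so stronger rescue from cytokine killing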
Mdm2-MdmX inh: disrupts the human Mdm2-MdmX interaction; O15151+Q00987; SaOS-2 split-luciferase Mdm2/MdmX complementation, luminescence; inhibition, % at 8 µM; 3% of 330,000 active; AID 485346;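 active = inhibition of at least 50% at 8 µM in the primary screen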
Target sequence (O15151 whole entry, looked up): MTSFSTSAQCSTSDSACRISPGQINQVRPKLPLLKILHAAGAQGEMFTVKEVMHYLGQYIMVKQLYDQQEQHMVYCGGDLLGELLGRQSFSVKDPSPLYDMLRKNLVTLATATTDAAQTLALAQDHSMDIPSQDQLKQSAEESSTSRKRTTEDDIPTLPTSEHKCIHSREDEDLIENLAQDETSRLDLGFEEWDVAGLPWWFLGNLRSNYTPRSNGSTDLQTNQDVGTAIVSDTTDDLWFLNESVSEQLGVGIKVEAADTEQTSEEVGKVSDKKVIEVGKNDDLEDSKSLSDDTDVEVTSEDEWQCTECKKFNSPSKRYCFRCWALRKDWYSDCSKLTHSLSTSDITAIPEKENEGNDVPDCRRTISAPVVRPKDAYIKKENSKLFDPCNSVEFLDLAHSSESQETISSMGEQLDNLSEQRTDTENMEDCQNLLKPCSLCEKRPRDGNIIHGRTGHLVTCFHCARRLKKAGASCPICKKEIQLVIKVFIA
Target sequence (Q00987 whole entry, looked up): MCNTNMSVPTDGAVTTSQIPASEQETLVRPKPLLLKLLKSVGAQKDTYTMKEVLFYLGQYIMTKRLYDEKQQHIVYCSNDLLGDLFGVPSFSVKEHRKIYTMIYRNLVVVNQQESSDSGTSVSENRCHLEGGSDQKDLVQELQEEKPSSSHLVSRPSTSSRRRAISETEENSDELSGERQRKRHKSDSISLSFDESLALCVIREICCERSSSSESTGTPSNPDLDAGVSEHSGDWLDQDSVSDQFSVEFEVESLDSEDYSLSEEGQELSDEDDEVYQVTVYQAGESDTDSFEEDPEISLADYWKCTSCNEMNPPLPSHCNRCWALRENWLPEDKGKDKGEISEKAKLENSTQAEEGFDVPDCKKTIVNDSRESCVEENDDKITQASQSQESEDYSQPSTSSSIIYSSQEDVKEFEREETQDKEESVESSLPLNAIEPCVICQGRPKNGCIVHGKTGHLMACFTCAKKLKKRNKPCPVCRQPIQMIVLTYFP
Mdm2 MdmX conf: confirmation of human Mdm2/MdmX interaction inhibitors. 55% of 10,000 active. Mdm2-MdmX binding, luminescent assay. inhibition, % at 8 µM. shares compounds with Mdm2-MdmX inh; in the data active = inhibition above about 40%
Full FLuc ctr: inhibits full-length luciferase, flagging false Mdm2/MdmX hits; shares compounds with Mdm2-MdmX inh; SaOS-2 full-length luciferase counterscreen, luminescence; inhibition, % at 8 µM; 77% of 6,200 active;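 active = mean inhibition at 8 µM reaching about 37%, which flags the compound as non-specific, limit read from the data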;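 note: p53-null SaOS-2 cells with luciferase driven by a doxycycline-inducible promoter; compound on cells about two nights before reading with doxycycline added after day one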
Numbers stand for hits; – = inactive; ? = inconclusive; · = no result given.

SMILES | Bfl-1 A1 inh | CSC inhib | aSyn UTR inh | Beta apoptosis | Mdm2-MdmX inh | Mdm2 MdmX conf | Full FLuc ctr
Cc1cccc(C)c1NC(=O)c1nc(S(=O)(=O)Cc2ccccc2)ncc1Cl | · | · | – | · | 68.1 | 97.7 | –
O=C(Nc1ccnn1C1CCN(Cc2cccc(OCCO)c2)CC1)C1CC1 | – | – | – | · | – | · | ·
COc1ccc(C(=O)n2nc(-c3ccc(OC)cc3)nc2N)cc1 | – | – | – | – | – | · | ·
COc1ccc2nc(SCC(C)=O)c(C#N)cc2c1 | – | – | – | – | – | · | ·
CCCCCCC[C@@H](C/C=C/CCC(=O)N(C)C/C(=C/Cl)C/C(=C\C(=O)N1C[C@H](O)CC1=O)OC)OC | · | · | · | · | – | · | ·
Cc1c(C(=O)N2CCC(C)CC2)oc2ccc3c(c12)C(O)CC1(CCCCC1)O3 (centres undefined) | – | – | – | – | 76 | – | ·
Cc1nc2sc(C(N)=O)c(N)c2c(C)c1CC(=O)c1ccccc1 | – | – | – | – | 58 | 62 | –
Cc1onc(-c2ccccc2Cl)c1C(=O)NNC(=O)c1cccc(F)c1 | – | – | – | – | – | · | ·
Cc1ccc(-c2nc(NC(=O)c3nn(C)cc3[N+](=O)[O-])sc2C)cc1 | 11 | · | 99 | 116 | 79 | 100 | 53
COCCCNC(=O)CCc1c(C)nc2c(c(C)nn2-c2ccccc2)c1C | – | – | – | – | – | · | ·
CC(=O)Oc1ccc(/C(C)=N\N2CCN(Cc3ccc(Cl)cc3)CC2)cc1 | – | – | – | – | – | · | ·
CC1(C)CC(NC(=O)c2cccc(S(=O)(=O)N(Cc3ccccc3)c3ccccc3)c2)CC(C)(C)N1 | – | – | – | – | 95 | 59 | 61
CC(=O)NC(=S)Nc1ccc(NC(=O)c2cccs2)cc1 | – | – | – | – | – | · | ·
FC(F)(F)c1cccc(Cn2c3[n+](c4ccc(C(F)(F)F)cc42)CCCCC3)c1 | – | – | – | – | – | · | ·
CC[C@@]1(c2ccccc2)C(=O)N(C(=O)OC)N1C(=O)OC | ? | – | – | – | – | · | ·
Cc1ccc(-n2nc(C)c3c(C)c(CCC(=O)Nc4ccc(CN5CCCC5)cc4)c(C)nc32)cc1 | – | ? | 104 | – | 89 | 50 | –
CC[C@]1(C(=O)OC)[C@H]2C(=O)N(Cc3ccccc3)C(=O)[C@H]2[C@H]2CN=C(SCC(=O)c3ccccc3)N21 | · | · | · | · | – | · | ·
Cc1noc(C)c1C(=O)OCC(=O)NCc1ccccc1 | · | · | · | · | – | · | ·
CCn1nc(C)c(CN2CCC(C(=O)Nc3cccc(-c4cccc(Cl)c4)c3)CC2)c1C | – | – | – | – | 80.4 | 40.4 | 62.0
Cn1c(N)c(C(=O)COC(=O)c2ccccc2C(=O)c2ccc(Cl)c([N+](=O)[O-])c2)c(=O)n(C)c1=O | – | ? | · | – | 99.1 | 61.6 | –
COc1ccc(OC)c(-c2nn(-c3ccccc3)cc2C(=O)N2CCc3ccccc3C2)c1 | – | – | · | – | – | · | ·
COc1ccccc1/C=C/C(=O)Nc1ccc(S(=O)(=O)Nc2cc(C)on2)cc1 | – | – | – | – | – | · | ·
CC(C)N(C(=O)[C@H]1CC(CC(=O)NCc2cccc(C(F)(F)F)c2)C(=O)N2CCc3c([nH]c4ccccc34)[C@]12C)C(C)C (some centres undefined) | – | · | · | – | 64 | – | ·
O=C(Nc1ccc2c(c1)CCCN2C(=O)c1ccccc1)c1ccccc1Br | – | – | – | – | 79 | 46 | 77
Cc1cc(Cl)ccc1NC(=O)CCC(=O)N/N=C/c1cccnc1 | – | – | – | – | – | · | ·
SMILES | Bfl-1 A1 inh | CSC inhib | aSyn UTR inh | Beta apoptosis | Mdm2-MdmX inh | Mdm2 MdmX conf | Full FLuc ctr
Cc1cc(C)c(O)c(-c2cc(C(=O)Nc3ccc(S(=O)(=O)N4CCOCC4)cc3)[nH]n2)c1 | – | 88 | – | · | 69 | 43 | 40
CC(=O)c1c(C)[nH]c(C(=O)Nc2ccc(Cl)c(S(=O)(=O)N3CCOCC3)c2)c1C | – | – | – | – | 59 | – | ·
Cc1cc(NC(=O)Nc2cccc([N+](=O)[O-])c2)no1 | – | – | – | – | – | · | ·
OC(CNCc1ccc(-c2ccccc2)cc1)c1ccccc1 (centres undefined) | – | – | – | – | 53 | 58 | –
CC(=O)Nc1ccc(NC(=O)CSc2ccc(-c3ccc(-n4ccnc4)cc3)nn2)cc1 | – | – | – | · | – | · | ·
CN(Cc1ccco1)c1ncnc2ccc(-c3ccc4c(ccn4C)c3)cc12 | ? | 84 | · | – | 51 | 53 | 66
CCOc1ccc(CN2CCC(C(=O)Nc3cccc(-c4ccn[nH]4)c3)CC2)cc1Cl | · | · | – | · | 60.5 | – | ·

Screening results as filed in PubChem BioAssay.
